# Experimental data from the supplement of paper PMC8728848.
# Shown is part of a subset that was picked to be rich in the strongest signals.
# B1: CcfD (Bacteroides vulgatus), A6KYX8 (protein)
# chain: MKYKNYFKSIIYLALGAFTLGSCEDFLDRQEDEKLTFDKIWESRNTTQQYWLNAMSFLPNENGSLQGDTEPYLGASDECTIAYDRQYRWINFGTWNPSQVPYYKMDHYYKGIRECNIFLQNVYKCSDPLVTKDQLDEWYWQTRFARAYYYFLMMRDYGPVFLLGDDLLDFTASTEELYRPRNTWDQCVNYVVSEMTQCAESGVVLQQSDLPAAKWGLATVGTCHAVISRLLLYSARPLFNGNKLYSTVKNPDAPDFPELSGVKLFPELDNTKWQKAAEAAKKLIDNPCYELYRAGNDNPYEDYYGVTHETWNKELIWTDRYNGLFSWGVGTVPTGVAGTAYGAVGPTQALVDAYAMNTGWYPITGYEADGTPIVEPLSGYELASELEKSSWIYPSGGWSNKADFEIEAPNMYKDREPRFYVTVFFGGNQWLHGNSATSISFAKGGNGNKSHDYPKSGYLCNRFYDHKLNSSEGQWGNITFPVFRLGEIYLNFIEAVLECKKNGVALDPSYEALAMEKWADLRKRAGLDPITSIYGQVSTEELIQLCRKERQIELAFERHRYFDTRTWMIATQTDNGKMYGMNTSCPLDAGMKGTETPDGFWERTAFETRVFQNKHYLYPFSQRELDRNKLLTQNYGW
# Key:
# Assay in all cases: glycan array binding signal (z-score within array); higher = stronger binding
# Settings in all cases: glycan notation: IUPAC condensed, linker removed
# [1] = molecular target: Fuc(a1-2)Gal(b1-4)Fuc(a1-3)]GlcNAc(b1-2)Man(a1-3)[Fuc(a1-2)Gal(b1-4)[Fuc(a1-3)]GlcNAc(b1-2)Man(a1-6)]Man(b1-4)GlcNAc(b1-4)GlcNAc
# Method in brief: (§1)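 Columns mapping to the same glycan were averaged after glycan names were converted to IUPAC-condensed notation. The data come from 3228 arrays in the Consortium for Functional Glycomics database, limited to those with an available protein sequence. Binding is reported as a within-array Z-score averaged across arrays of one protein sequence and across linkers.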
# [2] = molecular target: Fuc(a1-2)Gal(b1-4)GlcNAc(b1-2)Man(a1-3)[Fuc(a1-2)Gal(b1-4)GlcNAc(b1-2)Man(a1-6)]Man(b1-4)GlcNAc(b1-4)GlcNAc
# Method in brief: as §1
# [3] = molecular target: Fuc(a1-2)Gal(b1-4)GlcNAc(b1-3)Gal(b1-4)GlcNAc(b1-2)Man(a1-3)[Fuc(a1-2)Gal(b1-4)GlcNAc(b1-3)Gal(b1-4)GlcNAc(b1-2)Man(a1-6)]Man(b1-4)GlcNAc(b1-4)GlcNAc
# Method in brief: as §1
# [4] = molecular target: Fuc(a1-2)Gal(b1-4)GlcNAc(b1-6)GalNAc
# Method in brief: as §1
# [5] = molecular target: Fuc(a1-2)Gal(b1-4)GlcNAc6S
# Method in brief: as §1
# [6] = molecular target: Fuc(a1-2)Gal(b1-4)[Fuc(a1-3)]GlcNAc(b1-3)GalNAc
# Method in brief: as §1
# [7] = molecular target: Fuc(a1-2)[Gal(a1-3)]Gal(b1-3)GlcNAc(b1-2)Man(a1-3)[Fuc(a1-2)[Gal(a1-3)]Gal(b1-3)GlcNAc(b1-2)Man(a1-6)]Man(b1-4)GlcNAc(b1-4)GlcNAc
# Method in brief: as §1
# [8] = molecular target: Fuc(a1-2)[Gal(a1-3)]Gal(b1-4)GlcNAc(b1-2)Man
# Method in brief: as §1
# [9] = molecular target: Fuc(a1-2)[GalNAc(a1-3)]Gal(b1-3)GlcNAc(b1-6)GalNAc
# Method in brief: as §1
# [10] = molecular target: Fuc(a1-2)[GalNAc(a1-3)]Gal(b1-4)GlcNAc(b1-2)Man(a1-3)[Fuc(a1-2)[GalNAc(a1-3)]Gal(b1-4)GlcNAc(b1-2)Man(a1-6)]Man(b1-4)GlcNAc(b1-4)GlcNAc
# Method in brief: as §1
# [11] = molecular target: Fuc(a1-2)[GalNAc(a1-3)]Gal(b1-4)GlcNAc(b1-3)[Fuc(a1-2)[GalNAc(a1-3)]Gal(b1-4)GlcNAc(b1-6)]GalNAc
# Method in brief: as §1
# [12] = molecular target: Fuc(a1-3)[Gal3S(b1-4)]Glc
# Method in brief: as §1
# [13] = molecular target: Gal(a1-3)Gal
# Method in brief: as §1
# [14] = molecular target: Gal(a1-3)Gal(b1-4)[Fuc(a1-3)]GlcNAc
# Method in brief: as §1
# [15] = molecular target: Gal(b1-3)[Fuc(a1-4)]GlcNAc
# Method in brief: as §1
# [16] = molecular target: Gal(b1-4)GalNAc(b1-3)[Fuc(a1-2)]Gal(b1-4)GlcNAc
# Method in brief: as §1
# [17] = molecular target: Gal(b1-4)GlcNAc(b1-2)Man(a1-3)Man(b1-4)GlcNAc(b1-4)GlcNAc
# Method in brief: as §1
# [18] = molecular target: Gal(b1-4)GlcNAc(b1-2)[Gal(b1-4)GlcNAc(b1-4)]Man(a1-3)[GlcNAc(b1-4)][Gal(b1-4)GlcNAc(b1-2)[Gal(b1-4)GlcNAc(b1-6)]Man(a1-6)]Man(b1-4)GlcNAc(b1-4)GlcNAc
# Method in brief: as §1
# [19] = molecular target: Gal(b1-4)GlcNAc(b1-3)Gal(b1-3)GlcNAc
# Method in brief: as §1
# [20] = molecular target: Gal(b1-4)GlcNAc(b1-3)Gal(b1-4)GlcNAc(b1-3)Gal(b1-4)GlcNAc
# Method in brief: as §1
# [21] = molecular target: Gal(b1-4)GlcNAc(b1-3)Gal(b1-4)GlcNAc(b1-3)Gal(b1-4)GlcNAc(b1-3)Gal(b1-4)GlcNAc(b1-2)Man(a1-3)[Gal(b1-4)GlcNAc(b1-3)Gal(b1-4)GlcNAc(b1-3)Gal(b1-4)GlcNAc(b1-3)Gal(b1-4)GlcNAc(b1-2)Man(a1-6)]Man(b1-4)GlcNAc(b1-4)[Fuc(a1-6)]GlcNAc
# Method in brief: as §1
# [22] = molecular target: GalNAc(b1-4)GlcNAc(b1-2)Man
# Method in brief: as §1
# [23] = molecular target: GalNAc3S(b1-4)GlcNAc3S
# Method in brief: as §1
# [24] = molecular target: GlcNAc(b1-2)[GlcNAc(b1-6)]Man(a1-6)[GlcNAc(b1-2)Man(a1-3)]Man(b1-4)GlcNAc(b1-4)GlcNAc
# Method in brief: as §1
# [25] = molecular target: GlcNAc(b1-3)Gal(b1-4)Glc
# Method in brief: as §1
# [26] = molecular target: GlcNAc(b1-3)Gal(b1-4)GlcNAc
# Method in brief: as §1
# [27] = molecular target: GlcNAc(b1-3)Gal(b1-4)GlcNAc(b1-2)[GlcNAc(b1-3)Gal(b1-4)GlcNAc(b1-6)]Man(a1-6)[GlcNAc(b1-3)Gal(b1-4)GlcNAc(b1-2)Man(a1-3)]Man(b1-4)GlcNAc(b1-4)GlcNAc
# Method in brief: as §1
# [28] = molecular target: GlcNAc(b1-3)GalNAc
# Method in brief: as §1
# [29] = molecular target: GlcNAc(b1-3)[GlcNAc(b1-4)][GlcNAc(b1-6)]GlcNAc
# Method in brief: as §1
# [30] = molecular target: Man(a1-3)[Man(a1-6)]Man(a1-6)[Man(a1-2)Man(a1-3)]Man(b1-4)GlcNAc(b1-4)GlcNAc
# Method in brief: as §1
# [31] = molecular target: Neu5Ac(a2-3)Gal(b1-3)GalNAc(b1-4)Gal(b1-4)Glc
# Method in brief: as §1
# [32] = molecular target: Neu5Ac(a2-3)Gal(b1-3)GalNAc(b1-4)[Neu5Ac(a2-3)]Gal(b1-4)Glc
# Method in brief: as §1
# [33] = molecular target: Neu5Ac(a2-3)Gal(b1-3)GlcNAc(b1-2)Man(a1-3)[GlcNAc(b1-4)][Neu5Ac(a2-3)Gal(b1-3)GlcNAc(b1-2)Man(a1-6)]Man(b1-4)GlcNAc(b1-4)GlcNAc
# Method in brief: as §1
# [34] = molecular target: Neu5Ac(a2-3)Gal(b1-4)Glc
# Method in brief: as §1
# [35] = molecular target: Neu5Ac(a2-3)Gal(b1-4)GlcNAc(b1-3)Gal(b1-4)GlcNAc(b1-3)GalNAc
# Method in brief: as §1
# [36] = molecular target: Neu5Ac(a2-3)Gal(b1-4)GlcNAc(b1-3)Gal(b1-4)GlcNAc(b1-3)[Neu5Ac(a2-3)Gal(b1-4)GlcNAc(b1-3)Gal(b1-4)GlcNAc(b1-6)]GalNAc
# Method in brief: as §1
# [37] = molecular target: Neu5Ac(a2-3)Gal(b1-4)GlcNAc(b1-6)[Neu5Ac(a2-3)Gal(b1-3)]GalNAc
# Method in brief: as §1
# [38] = molecular target: Neu5Ac(a2-3)Gal(b1-4)[Fuc(a1-3)]GlcNAc(b1-3)GalNAc
# Method in brief: as §1
# [39] = molecular target: Neu5Ac(a2-6)Gal(b1-4)GlcNAc(b1-2)Man(a1-6)[Gal(b1-4)GlcNAc(b1-2)Man(a1-3)]Man(b1-4)GlcNAc(b1-4)GlcNAc
# Method in brief: as §1
# [40] = molecular target: Neu5Ac(a2-6)Gal(b1-4)GlcNAc(b1-2)Man(a1-6)[GlcNAc(b1-2)Man(a1-3)]Man(b1-4)GlcNAc(b1-4)GlcNAc
# Method in brief: as §1
# [41] = molecular target: Neu5Ac(a2-6)Gal(b1-4)GlcNAc(b1-3)Gal(b1-4)GlcNAc(b1-6)[Gal(b1-3)]GalNAc
# Method in brief: as §1
# [42] = molecular target: Neu5Ac(a2-6)GlcNAc(b1-4)GlcNAc
# Method in brief: as §1
# [43] = molecular target: Neu5Ac(a2-8)Neu5Ac(a2-8)Neu5Ac(a2-3)Gal(b1-4)Glc
# Method in brief: as §1
# [44] = molecular target: Neu5Ac(a2-8)Neu5Ac(a2-8)Neu5Ac(a2-3)[GalNAc(b1-4)]Gal(b1-4)Glc
# Method in brief: as §1
# [45] = molecular target: Neu5Gc(a2-8)Neu5Gc(a2-6)Gal(b1-4)GlcNAc
# Method in brief: as §1
binder,measurement,setting,value
B1,glycan array binding signal (z-score),[1],2
same,glycan array binding signal (z-score),[2],4.7
same,glycan array binding signal (z-score),[3],4.15
same,glycan array binding signal (z-score),[4],0.552
same,glycan array binding signal (z-score),[5],1.84
same,glycan array binding signal (z-score),[6],0.374
same,glycan array binding signal (z-score),[7],3.23
same,glycan array binding signal (z-score),[8],-0.282
same,glycan array binding signal (z-score),[9],-0.82
same,glycan array binding signal (z-score),[10],4.4
same,glycan array binding signal (z-score),[11],0.323
same,glycan array binding signal (z-score),[12],-0.429
same,glycan array binding signal (z-score),[13],0.343
same,glycan array binding signal (z-score),[14],0.14
same,glycan array binding signal (z-score),[15],-0.269
same,glycan array binding signal (z-score),[16],-0.749
same,glycan array binding signal (z-score),[17],3
same,glycan array binding signal (z-score),[18],-0.683
same,glycan array binding signal (z-score),[19],-0.932
same,glycan array binding signal (z-score),[20],-1.02
same,glycan array binding signal (z-score),[21],0.003
same,glycan array binding signal (z-score),[22],-0.896
same,glycan array binding signal (z-score),[23],-0.21
same,glycan array binding signal (z-score),[24],-0.663
same,glycan array binding signal (z-score),[25],-0.881
same,glycan array binding signal (z-score),[26],-1.04
same,glycan array binding signal (z-score),[27],3.38
same,glycan array binding signal (z-score),[28],-0.332
same,glycan array binding signal (z-score),[29],2.41
same,glycan array binding signal (z-score),[30],-0.673
same,glycan array binding signal (z-score),[31],-0.17
same,glycan array binding signal (z-score),[32],2.47
same,glycan array binding signal (z-score),[33],-0.526
same,glycan array binding signal (z-score),[34],-0.589
same,glycan array binding signal (z-score),[35],-0.693
same,glycan array binding signal (z-score),[36],-0.429
same,glycan array binding signal (z-score),[37],5
same,glycan array binding signal (z-score),[38],-0.078
same,glycan array binding signal (z-score),[39],6.49
same,glycan array binding signal (z-score),[40],7
same,glycan array binding signal (z-score),[41],-0.841
same,glycan array binding signal (z-score),[42],0.582
same,glycan array binding signal (z-score),[43],-0.871
same,glycan array binding signal (z-score),[44],-0.556
same,glycan array binding signal (z-score),[45],-1.1
